{"source": "PubChem BioAssay (NCATS)", "note": "Records with an inconclusive call do not appear. Calls of active or inactive are those of the source. Calls follow the shape of the dose curve; as a rule, active = well fitted inhibition curve with a large enough effect; inconclusive = small, poorly fitted or top-dose-only effect; inactive = flat fitted curve, though single readings scatter.", "data": [{"tested_on": "CRL-7250", "assay": "qHTS assay to identify novel small-molecules to repurpose for Merkel cell carcinoma treatment (AID 1296009); also: nearly all actives have a fitted effect of over 60% in size", "settings": "MCC and control cell lines, CellTiter-Glo viability, 72 h; series mostly up to 92 µM; activity change, negative = cytotoxicity: at the top concentration", "procedure,_shortened": "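Cells were incubated with compound for 72 hr at 37 degree celsius before CellTiter-Glo addition. Luminescence was normalized with no-cell wells as full cytotoxicity and DMSO as baseline.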", "values": [{"smiles": "COc1ccc(NC(=O)C2C[C@H](C)CC[C@H]2C(C)C)cc1", "note": "(some centres undefined)", "outcome": "inactive"}, {"smiles": "C/C=C(\\C)C(=O)OC1CC2C(CC=C3CC(OC4CC(OC)C(OC5CC(OC)C(OC6CC(OC)C(OC7CC(OC)C(OC8CC(OC)C(OC9OC(CO)C(O)C(O)C9O)C(C)O8)C(C)O7)C(C)O6)C(C)O5)C(C)O4)CCC32C)C2(O)CCC(C(C)=O)C12C", "note": "(centres undefined)", "outcome": "inactive [at 9.27 µM]"}, {"smiles": "COC1CC(=O)C23C(=O)NC(CC(C)C)C2C(C)C(C)=CC3/C=C(\\C)CCC1O", "note": "(centres undefined)", "outcome": "inactive [at 17.4 µM]"}, {"smiles": "COC1C=C(C)C(O)(CO)C2(C)CCCC(C)(C)C12", "note": "(centres undefined)", "outcome": "inactive"}, {"smiles": "CCC(=O)N[C@@H]1Cc2ccccc2[C@H](c2ccccc2)C1", "outcome": "inactive"}, {"smiles": "COc1ccc(C2=CC(=O)OC2Cc2ccc(O)cc2)c(O)c1", "note": "(centres undefined)", "outcome": "inactive"}, {"smiles": "CNC(C)C(=O)NC(C(=O)N1CCCC1C(=O)Nc1cccc2ncccc12)C(C)C", "note": "(centres undefined)", "outcome": "inactive"}, {"smiles": "C=C1CC[C@H]2[C@@H](/C=C(\\C)C(=O)[C@@]3(OC(C)=O)C[C@H](C)[C@H](OC(C)=O)[C@@H]3[C@H]1OC(C)=O)C2(C)C", "outcome": "inactive [at 17.4 µM]"}, {"smiles": "C=C1CC2C3(C)C(O)CC(=O)C(C)(C)C3C(O)C(OC(C)=O)C2(C)C2C(=O)OC(C)(C(=O)OC)C(=O)C12C", "note": "(centres undefined)", "outcome": "inactive [at 17.4 µM]"}]}]}
